40 compounds from PubChem BioAssay (NCATS) can be followed below.

Activity calls are given as the source filed them. Calls come from the whole dose curve; as a rule, active = well fitted inhibition curve with a large enough effect; inconclusive = small, poorly fitted or top-dose-only effect; inactive = flat fitted curve, though single readings scatter.
Potency is the fitted concentration of half-maximal effect.

Sequence of DNA polymerase III PolC-type (Bacillus subtilis (strain 168)) (P13267 whole entry, looked up): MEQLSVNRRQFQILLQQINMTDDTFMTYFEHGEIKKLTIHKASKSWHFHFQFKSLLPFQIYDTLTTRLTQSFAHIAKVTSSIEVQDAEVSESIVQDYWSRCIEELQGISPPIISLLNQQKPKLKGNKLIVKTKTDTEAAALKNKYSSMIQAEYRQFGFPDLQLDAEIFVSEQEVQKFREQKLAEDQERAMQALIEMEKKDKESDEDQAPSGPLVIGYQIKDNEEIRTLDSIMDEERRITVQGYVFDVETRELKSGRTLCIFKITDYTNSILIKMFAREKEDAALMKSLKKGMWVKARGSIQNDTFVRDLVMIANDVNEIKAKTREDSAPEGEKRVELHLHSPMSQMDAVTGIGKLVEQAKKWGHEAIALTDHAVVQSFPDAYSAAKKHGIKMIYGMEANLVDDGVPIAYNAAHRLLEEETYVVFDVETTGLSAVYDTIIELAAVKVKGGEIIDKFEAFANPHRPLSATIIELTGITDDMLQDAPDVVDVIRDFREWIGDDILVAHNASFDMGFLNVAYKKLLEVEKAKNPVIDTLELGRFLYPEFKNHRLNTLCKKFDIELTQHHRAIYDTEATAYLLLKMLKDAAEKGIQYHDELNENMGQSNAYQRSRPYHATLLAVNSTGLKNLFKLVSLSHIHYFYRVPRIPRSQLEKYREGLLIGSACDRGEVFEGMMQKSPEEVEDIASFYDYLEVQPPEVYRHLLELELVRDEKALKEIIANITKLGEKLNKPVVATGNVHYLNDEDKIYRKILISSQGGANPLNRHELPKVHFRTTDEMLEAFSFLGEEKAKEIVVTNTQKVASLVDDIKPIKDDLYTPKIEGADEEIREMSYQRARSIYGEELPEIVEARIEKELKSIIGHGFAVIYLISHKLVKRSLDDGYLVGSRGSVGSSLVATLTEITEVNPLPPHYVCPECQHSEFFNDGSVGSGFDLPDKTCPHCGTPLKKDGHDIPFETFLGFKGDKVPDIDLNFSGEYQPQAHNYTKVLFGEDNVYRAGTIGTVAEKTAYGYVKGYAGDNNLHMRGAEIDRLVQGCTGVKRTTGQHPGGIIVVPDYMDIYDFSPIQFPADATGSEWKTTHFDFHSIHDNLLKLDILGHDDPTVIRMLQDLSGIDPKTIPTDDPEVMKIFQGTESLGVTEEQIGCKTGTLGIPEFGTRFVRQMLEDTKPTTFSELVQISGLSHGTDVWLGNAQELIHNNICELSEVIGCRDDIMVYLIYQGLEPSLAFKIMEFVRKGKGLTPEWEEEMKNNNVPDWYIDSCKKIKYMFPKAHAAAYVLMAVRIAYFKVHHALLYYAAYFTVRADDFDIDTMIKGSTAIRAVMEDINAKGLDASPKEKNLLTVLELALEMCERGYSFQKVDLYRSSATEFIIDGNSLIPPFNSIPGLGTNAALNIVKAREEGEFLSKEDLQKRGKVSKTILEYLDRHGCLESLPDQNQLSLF

This experiment has as its target DNA polymerase III PolC-type (Bacillus subtilis (strain 168)) (UniProt P13267). The experiment can be described thus: qHTS Validation Assay for the Inhibitors of DNA Replication in Gram-Positive Bacteria (AID 485295).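 For activity change, negative = inhibition: reconstituted holoenzyme with PolC plus beta clamp SSB and primase.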 Particulars: Gram-positive bacterial DNA replication assay; series mostly up to 57.1 µM; activity change, negative = inhibition: at the top concentration. Here is the method:
B Subtilis DNA polymerase III holoenzyme complex was assayed for DNA production by fluorescent detection of the double-stranded DNA product with PicoGreen dye. The holoenzyme complex was reconstituted from the following purified protein components: DNA Polymerase III, beta subunit processivity factor, SSB single-stranded DNA binding protein, and Primase. Single-stranded, circular M13Gori was used as a substrate with dNTPs and NTPs also supplied to the substrate reagent. Compounds from the NCGC collection were incubated with the holoenzyme mixture for […] at room temperature to allow binding to occur, and then the reaction was started by the addition of substrate. After 30 min incubation at room temperature, PicoGreen solution containing EDTA was added to stop the reaction and to visualize the double-stranded DNA produced. Reaction progress was measured in a ViewLux CCD imager in fluorescence intensity mode by using 480 nm excitation and 540 nm emission filter set.
1. Thaw screening compounds.
2. Label assay plates. Prepare pipette tips, reagent reservoirs, buffers and controls.
1. Thaw Enzymes, DNA template, Nucleotides and PicoGreen dye concentrate. Thawed enzymes are stable on ice for ~1
week. Other thawed components are stable indefinitely.
2. Prepare sufficient quantities of Enzyme, Substrate and PicoGreen Quench mixes (according to Table II). For the number of
compound plates being screened.
3. Ensure that the tip wash station reservoirs have clean water and turn on recirculating chiller so that the chilled deck position
1. Load 2 uL of EDTA controls (250 mM, Background, 100 % inhibition) and 2 uL of DMSO controls (Negative control, 0%
inhibition) in the screening plates (flat-bottomed black 384-well polypropylene, Greiner Bio-one).
2. Place Enzyme mix reservoir on the chiller position of the liquid handler deck. Make sure that chiller will maintain
temperature of Enzyme mix at 4degC. Substrate mix and PicoGreen Quench can be stored at room temp.
3. Program liquid handling robotics to dispense 18 uL of Enzyme mix into assay plates. Wash tips.
4. Aspirate and dispense 2 uL of compound from compound plates, mix and Incubate at room temperature for 10 minutes.
5. Aspirate 5 ul of Substrate mix, dispense into assay plates and mix by pipetting. Wash tips.
6. Incubate at room temperature (21 +/- 1 deg C) for 20 minutes.
7. Quench reactions by addition of 25 uL PicoGreen Quench mix and mix by pipetting (using HTS robotics or bulk reagent
dispenser such as a Multidrop or uFill). Keep plates in the dark or stacked until ready to read fluorescence.
8. Read fluorescence intensity of plates on plate reader using "Fluorescein (Ex 485 nm/ Em 535 nm, 0.1s)" setting.
With `COc1cc(C(O)CN)ccc1O` (stereo not given), the “activity change, negative = inhibition” value is 4.97% (inactive).

As for `c1ccc2sc(C3(N4CCCCC4)CCCCC3)cc2c1`, the “activity change, negative = inhibition” value was 1.39% (inactive).

Take `C[C@]12CCC3C(CC[C@H]4C[C@H](O)CC[C@]34C)C1CC[C@@H]2C(=O)CO` (stereo not given in full): the “activity change, negative = inhibition” value is -1.5% (inactive).

Consider `CNCCc1c[nH]c2ccc(O)cc12`, for which the “activity change, negative = inhibition” value was -2.03% (inactive).

As to `O=C(N[C@H]1CN2CCC1CC2)c1ccc(Cl)cc1`, the “activity change, negative = inhibition” value is 4.2% (inactive).

With `NC(=NCCC[C@H](N)C(=O)O)N[N+](=O)[O-]`, the “activity change, negative = inhibition” value was 4.47% (inactive).

On to `C[C@@H]1O[C@H](C[N+](C)(C)C)C[C@H]1O`, for which the “activity change, negative = inhibition” value is -0.252% (inactive).

In the case of `COc1ccc2c(c[n+](C)c3c4cc5c(cc4ccc23)OCO5)c1OC`, the Potency is 26.7 µM (active).

As to `CCCCc1ccc(C(=O)O)nc1`, the “activity change, negative = inhibition” value was 8.87% (inactive).

For the compound `NC(CCP(=O)(O)O)C(=O)O` (stereo not given), the “activity change, negative = inhibition” value is 3.14% (inactive).

For the compound `CC(=O)NCCc1c[nH]c2ccccc12`, the “activity change, negative = inhibition” value was -0.747% (inactive).

As to `C[C@@H](N)Cc1cnc[nH]1`, the “activity change, negative = inhibition” value is -1.19% (inactive).

With `O=C(O)Cc1cnc[nH]1`, the “activity change, negative = inhibition” value was 4.94% (inactive).

On to `CCCN1CCO[C@@H]2c3cc(O)ccc3OC[C@H]21`, for which the Potency entry was “inactive”.

With `CNCCc1ccc(O)c(O)c1`, the “activity change, negative = inhibition” value is -4.12% (inactive).

As for `CC(C)Oc1cccnc1N(C)C1CCN(Cc2ccccc2)CC1`, the “activity change, negative = inhibition” value is -3.98% (inactive).

For `Clc1cnc(Oc2ccc(Oc3ncc(Cl)cc3Cl)cc2)c(Cl)c1`, the “activity change, negative = inhibition” value is 7.4% (inactive).

Take `C[C@]12N[C@H](Cc3ccccc31)c1ccccc12`: the “activity change, negative = inhibition” value is -5.45% (inactive).

`NC1CC1c1ccccc1` (stereo not given): the “activity change, negative = inhibition” value was 3.8% (inactive).

As to `c1ccc(CCCN2CCN(CCOC(c3ccccc3)c3ccccc3)CC2)cc1`, the “activity change, negative = inhibition” value is -26.4% (inactive).

On to `CN1C2CCC1CC(OC(=O)c1cc(Cl)cc(Cl)c1)C2` (stereo not given), for which the “activity change, negative = inhibition” value was 4.21% (inactive).

For the compound `CC(=O)[C@H]1CCC2C3CC[C@H]4C[C@H](O)CC[C@]4(C)C3CC[C@@]21C` (stereo not given in full), the “activity change, negative = inhibition” value is 6.43% (inactive).

Turning to `COC(=O)[C@@H](N)CCCN=C(N)N[N+](=O)[O-]`, the “activity change, negative = inhibition” value was 7.37% (inactive).

For the compound `CC(Cc1ccc(O)cc1)NCC(O)c1cc(O)cc(O)c1` (stereo not given), the “activity change, negative = inhibition” value was 0.878% (inactive).

Take `CCCN(CCC)[C@@H]1CCc2ccc(O)cc2C1`: the “activity change, negative = inhibition” value is -4.96% (inactive).

Take `O=C(O)[C@@H]1CCN1`: the “activity change, negative = inhibition” value is 0.605% (inactive).

For the compound `CS(=N)(=O)CC[C@H](N)C(=O)O` (stereo not given in full), the “activity change, negative = inhibition” value was -12.8% (inactive).

Take `CC[C@@H](C(N)=O)N1CCCC1=O`: the “activity change, negative = inhibition” value is 4.76% (inactive).

Regarding `NC(CP(=O)(O)O)C(=O)O` (stereo not given), the “activity change, negative = inhibition” value was 2.53% (inactive).

With `O=C(Cc1ccc(Cl)c(Cl)c1)N1CCCCC1CN1CCCC1` (stereo not given), the “activity change, negative = inhibition” value is 0.626% (inactive).

Take `S=C(NC1CCCCC1)N1CCC(c2cnc[nH]2)CC1`: the “activity change, negative = inhibition” value is 2.24% (inactive).

On to `Cc1c(C(=O)c2cccc3ccccc23)c2cccc3c2n1[C@H](CN1CCOCC1)CO3`, for which the “activity change, negative = inhibition” value is -17.8% (inactive).

As to `NC(N)=NOCCC(N)C(=O)O` (stereo not given), the “activity change, negative = inhibition” value was -7% (inactive).

For `CC(C)NC(C)Cc1ccc(I)cc1` (stereo not given), the “activity change, negative = inhibition” value was 3.81% (inactive).

`NCCc1c[nH]c2ccc(O)cc12`: the “activity change, negative = inhibition” value was 5.3% (inactive).

For the compound `O=C1CCCN1CC#CCN1CCCC1`, the “activity change, negative = inhibition” value was 8.14% (inactive).

On to `CCCN1CCC[C@H](c2cccc(O)c2)C1`, for which the “activity change, negative = inhibition” value is 5.17% (inactive).

As to `Oc1ccc2c3c1O[C@H]1c4[nH]c5c(c4C[C@@]4(O)[C@@H](C2)N(CC2CC2)CC[C@]314)C[C@@]1(O)[C@H]2Cc3ccc(O)c4c3[C@@]1(CCN2CC1CC1)[C@H]5O4`, the “activity change, negative = inhibition” value was 5.16% (inactive).

In the case of `Cn1cnc(CCN)c1`, the “activity change, negative = inhibition” value was 8.3% (inactive).

`NC1CCc2cc(O)c(O)cc2C1` (stereo not given): the “activity change, negative = inhibition” value was -2.63% (inactive).
